Pf growth 96h = inhibits malaria parasite growth, 96 h | P. falciparum luciferase reporter growth, 96 h | Potency, µM (highest dose often 28.7 µM), usual class: inhibitors | actives 6.9% (n = 320,000) | AID 504834
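Erythrocytes infected with luciferase-expressing P. falciparum were dispensed at 2% hematocrit and 0.05% parasitemia (final), then incubated with compounds 96 hours at 37 C in 5% CO2. Luminescence after detection reagent addition reported growth.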
CHX counter = affects cycloheximide protein synthesis inhibition readout, counter-screen. actives 12% (n = 300,000). AID 2314. max response, %. cell reporter, cycloheximide protein synthesis inhibition counterscreen; in the data active = max response mostly above about 13%, no sharp cut-off; inactive = mostly below about 14%; also: read at 38.3 µM for the half of the compounds with a filed dose
NS1 function inh = influenza NS1 inhibition. Potency, µM (titrated, usually from 46.1 µM). actives 0.4% (n = 270,000). AID 2326; calls by dose curve; also: actives are rising curves; nearly all actives have a fitted effect of over 50% in size
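A cell-based growth assay was used: compounds that relieve NS1-induced slow growth of budding yeast raise OD600. Assay medium was yeast nitrogen base with ammonium sulphate and -URA supplement, pH 6.0, with 2% galactose.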
Shiga toxin inh = inhibitors of Shiga toxin in Vero cells; Vero cells, Shiga toxin protein synthesis inhibition reporter; actives 9.2% (n = 290,000); inhibition, % at 38.7 µM; in the data active = inhibition mostly above about 28%, no sharp cut-off; inactive = mostly below about 43%
Pf growth 48h = inhibits P. falciparum growth in the first generation, 48 h. P. falciparum luciferase growth in erythrocytes, 48 h. Potency, µM (top dose mostly 28.7 µM), usual class: inhibitors. actives 5.9% (n = 310,000). AID 504832
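Luciferase-expressing parasites in RBCs, 2% Hct / 0.1% parasitemia final; RPMI 1640 + 0.5% Albumax; 37 C, 5% CO2, one generation; luminescence read-out, lower signal = inhibition.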
Each line names hits and unclear results; the compound was inactive in the other large screens. A selection: hits, their analogues and other compounds. The true share with any hit is near 21%. Unless noted, calls follow the shape of the dose curve; as a rule, active = well fitted inhibition curve with a large enough effect; inconclusive = small, poorly fitted or top-dose-only effect, or another doubt; inactive = no such curve, though single readings can be large or run the other way.

Cc1nn(-c2ccccc2)c(N2CCCC2)c1/C=N/NC(=O)c1cc(-c2cccnc2)nc2ccccc12	Pf growth 96h inconclusive, Pf growth 48h 11.7µM
CC(/C=N/NC(=O)CNc1n[nH]c(=O)[nH]c1=O)c1ccccc1 (configuration not stated)	none
CC1(c2ccccc2)NC(=O)N(Cc2ccc([N+](=O)[O-])cc2)C1=O (configuration not stated)	none
O=C(Oc1cccc(NC(=O)c2ccco2)c1)c1cccc(S(=O)(=O)N2CCCCC2)c1	none (no result: Pf growth 48h)
Cc1nc(SCC(=O)c2ccccc2)c(C#N)c(-c2ccco2)c1C(=O)NCc1ccco1	Pf growth 96h inconclusive, Pf growth 48h 9.28µM
Cn1c(=O)c2c(nc(N/N=C/c3cccnc3)n2Cc2ccc(F)cc2)n(C)c1=O	Pf growth 48h inconclusive
COCC(=O)Nc1ccccc1-c1ccccc1	none (no result: NS1 function inh)
COc1ccccc1CNC(=O)C(C)n1nc(C)c2c(C)n(-c3ccccc3)nc2c1=O (configuration not stated)	Pf growth 96h inconclusive, Pf growth 48h inconclusive
Cc1ccc(S(=O)(=O)Nc2nc(-c3ccc(F)cc3)cs2)cc1	CHX counter 13
S=C1NC2(CCCCC2)Nc2ccccc21	CHX counter 15.7
C[C@@H](NC(=O)C1(c2ccccc2)CCN(C(=O)OC(C)(C)C)CC1)C(=O)N[C@@H](Cc1ccccc1)C(=O)O	Pf growth 96h inconclusive, Pf growth 48h inconclusive
O=C(Nc1cc(F)ccc1F)C1CCN(S(=O)(=O)c2cccc3nonc23)CC1	Pf growth 96h inconclusive
COc1cc(C(=O)Nc2ccc(-c3nnc(-c4ccco4)o3)cc2)cc(OC)c1OC	Pf growth 48h inconclusive
COC(=O)c1ccc(COc2ccc3ccc(=O)oc3c2)o1	none
CCOC(=O)c1ccc[n+](CC(=O)Nc2cc(C(F)(F)F)ccc2Cl)c1	none
Cc1cc(C(=O)COC(=O)c2ccc3c(c2)OCO3)c(C)n1CC1CCCO1 (configuration not stated)	CHX counter 40, Shiga toxin inh 147
COCCNC(=O)C1(C(F)(F)F)C/C(=C\Cc2ccccc2)CCCO1 (configuration not stated)	none (no result: Pf growth 96h, NS1 function inh, Pf growth 48h)
CC(C)(C)SCCNC(=O)CSCc1ccc([N+](=O)[O-])cc1	Pf growth 96h inconclusive, Pf growth 48h inconclusive
O=C(OCC(=O)c1c[nH]c2ccccc12)c1cccc([N+](=O)[O-])c1	Pf growth 96h 13µM, Pf growth 48h 8.3µM (no result: CHX counter, NS1 function inh, Shiga toxin inh)
CCOC(=O)c1cnc(SC2CCc3ccccc3C2=O)nc1N (configuration not stated)	CHX counter 33.0, Shiga toxin inh 70.9
COc1ccc(Cl)cc1NC(=O)c1noc2c1CCCC2	CHX counter 19, Shiga toxin inh 51 (no result: NS1 function inh)
Clc1cccc(-c2cc3nc4c(c(N5CCNCC5)n3n2)CCCC4)c1	CHX counter 31.4
CC(C)[C@@H](C(=O)NCc1ccco1)N1C(=O)N2CCc3c([nH]c4ccccc34)[C@@]2(C)C1=O	Pf growth 96h inconclusive, Pf growth 48h inconclusive
O=C(CSc1ccc(-c2ccncc2)nn1)c1ccc(Cl)cc1	none (no result: NS1 function inh)
COc1cccc(S(=O)(=O)Nc2ccc3c(c2)OCCO3)c1	CHX counter 36.7, Shiga toxin inh 51.7
O=C(Nc1ccc(Cl)cc1)Nc1nc(-c2ccccc2O)cs1	Pf growth 96h inconclusive, Shiga toxin inh 19.9, Pf growth 48h 1.65µM
COc1ccc(/C=N/OCC(=O)N2CCCC2)c(OC)c1	CHX counter 17 (no result: NS1 function inh)
COc1ccc(/C=C/C(=O)NC(C)C)cc1Br	Pf growth 96h inconclusive, CHX counter 13, Pf growth 48h inconclusive
CCOC(=O)c1ccc(NC(=S)NNC(=O)C2(C)CC2(Cl)Cl)cc1 (configuration not stated)	Pf growth 96h inconclusive, Shiga toxin inh active
Cn1nnnc1SCC(=O)c1cccs1	none
OCC1CCN(Cc2nc(Cc3ccccc3Cl)no2)CC1	Pf growth 96h inconclusive, CHX counter 12.4
O=C(c1ccco1)N1CCN(c2ncnc3c2[nH]c2ccc(Br)cc23)CC1	Pf growth 96h inconclusive, Pf growth 48h 9.3µM
O=C(Nc1nccs1)c1cn2ccccc2n1	none
O=C1CCC/C(=N/NC(=O)c2sc3ccccc3c2Cl)C1	CHX counter 17.6
CSc1ccc(S(=O)(=O)N(CC(=O)NN=C2CCN(C)CC2)c2ccc(C)cc2)cc1	Pf growth 96h inconclusive (no result: NS1 function inh)
CCc1cc(=O)oc2cc(OCc3ccc(C(=O)O)o3)ccc12	CHX counter 15
COc1ccc(Cn2nnnc2C(c2ccncc2)N2CCOCC2)cc1 (configuration not stated)	Pf growth 96h inconclusive
Cc1ccc(-c2nn3c(C)nnc3s2)cc1NC(=O)CSc1ccc(Cl)cc1	none
S=C(NCc1ccc(Cl)cc1)Nc1ccccc1	NS1 function inh inconclusive
CC1(C(=O)OCC(=O)Nc2ccccc2)CC1(Cl)Cl (configuration not stated)	CHX counter 34, Shiga toxin inh 67 (no result: NS1 function inh)
CSCCC1Nc2ccc(S(=O)(=O)N3CCOCC3)cc2NC1=O (configuration not stated)	Pf growth 96h 10µM (no result: NS1 function inh)
Brc1ccccc1C1=Nn2c(nnc2-c2ccco2)SC1	none
COc1ccc(CCCC(=O)Nc2ccc(F)cc2)cc1	none
CCOc1cccc(C(=O)NC(=S)Nc2cccc(NC(=O)c3ccccc3Cl)c2)c1	Pf growth 96h inconclusive, CHX counter 13.8
CCOc1cc(S(=O)(=O)NCc2cccnc2)c(C)cc1C	Pf growth 96h inconclusive
Cn1c(COc2ccc(Br)cc2)nnc1SC1CCc2ccccc2C1=O (configuration not stated)	Pf growth 96h inconclusive
O=C(N/N=C/c1cc([N+](=O)[O-])ccc1O)C(O)(c1ccccc1)c1ccccc1	Pf growth 96h inconclusive, Pf growth 48h inconclusive
CN(Cc1cccs1)C(=O)CSc1nnnn1C	none (no result: Pf growth 48h)
COCCCNc1ncnc2c1cnn2-c1ccc(C)cc1C	none
O=C(NNc1cccc([N+](=O)[O-])c1)/C(=C\c1cccnc1)NC(=O)c1ccccc1	none
C=CC[C@@H]1C=C[C@H](O/N=C/[C@@H](NS(=O)(=O)c2ccc(C)cc2)[C@H](C)/C=C/CC(=O)OC)[C@@H](CO)O1	none
FC(F)(F)c1ccc(-c2nnc(-c3cccnc3)o2)cc1	none
Cc1nc(CS(=O)(=O)c2ccccc2)cc(Sc2ccc(Cl)cc2Cl)n1	Pf growth 96h inconclusive, CHX counter 17, Shiga toxin inh 68, Pf growth 48h inconclusive
O=C1c2ccccc2-c2nnc(-c3ccc(F)cc3)cc21	Pf growth 96h inconclusive, CHX counter 42, Shiga toxin inh 80 (no result: NS1 function inh)

Source: PubChem BioAssay (National Center for Advancing Translational Sciences (NCATS))
